# Results from PubChem BioAssay (NCI).
# This is part of a sample that, as a whole, favours compounds with a hit. Of some 83,000 tested, about 20% had one in any assay.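 Activity criterion: percent growth below 10, measured after cells in 96-well plates were exposed to a single compound concentration for 48 hours.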 Calls of active or inactive are those of the source.
# System: CCRF-CEM leukemia
# Test: NCI-60 one-dose screen, 48 h (100 = growth as untreated, 0 = no growth, -100 = all killed)
# Conditions: 10 µM unless noted
# Procedure: Growth inhibition of the CCRF-CEM human tumor cell line is measured as a screen for anti-cancer activity. Cells are grown in 96 well plates and exposed to the test compound for 48 hours. Compounds are tested at a single concentration, which is 10^-5 M for most compounds. The reported endpoint is percent growth (GI% or GIPRCNT), where numbers from 0 - 100% represent growth inhibition, and numbers from -100% - 0 represent cell death. For example, a value of 40 represents 60% growth inhibition. A value of 0 means no net growth occurred over the course of the experiment. A value of -40 indicates 40% of cells at the beginning of the experiment died by the end of the experiment. A value of -100 means all cells are dead at the end of the experiment.
# NCI-60 Human Tumor Cell Lines Screen was performed using the standard one-dose NCI protocol, which is described in more detail at https://dtp.cancer.gov/discovery_development/nci-60/default.htm.
# Compounds with GIPRCNT values below 10 were considered active. Activity score was based on GIPRCNT using the following formula: […]
# Score is 0 for GIPRCNT values of 100 or above, 50 for GIPRCNT values of 0, and 100 for GIPRCNT values of -100.
row,Compound,growth
1,COC(=O)[C@@H]1CCCN1C(=O)[C@@H]1CCCN1C(=O)[C@H](Cc1ccccc1)NC(=S)Nc1cc(C(F)(F)F)cc(C(F)(F)F)c1,53.4% (inactive)
2,COc1cc(C2CC(=O)c3ccccc3N2)cc(OC)c1OC (stereo not given),95.5% (inactive)
3,COc1cc2c(cc1-c1c(C)noc1C)ncc1nc(C3CCCCC3)n([C@H](C)COC(F)F)c12,44.9% (inactive)
4,CN(C)[C@@H]1C(=O)C(C(=O)NCc2nc3[nH]cnc(=S)c3[nH]2)=C(O)[C@@]2(O)C(=O)C3=C(O)c4c(O)cccc4[C@@](C)(O)[C@H]3C[C@@H]12,14.1% (inactive)
5,Nc1n[nH]c2ccc([C@@H]3Nc4ccc5[nH]ncc5c4[C@H]4C5C=CC(C5)[C@@H]34)cc12 (stereo not given in full),19.6% (inactive)
6,Nc1nc2ncc(CCNc3ccc(C(=O)O)cc3)nc2c(=O)[nH]1,87.9% (inactive)
7,Cn1c(=O)c2c(nc3n(-c4ccc(Cl)cc4Cl)c(Sc4nc(-c5ccccc5)c(C#N)c(=O)[nH]4)cn23)n(C)c1=O,47.7% (inactive)
8,O=S(=O)(Nc1ccc(I)cc1F)c1ccc(-c2cnc(C3CC3)o2)cc1,61.1% (inactive)
9,Cc1cc(C)nc(SC2=C(Nc3ccc(O)cc3)C(=O)N(Cc3ccccc3)C2=O)n1,39.1% [40 µM] (inactive)
10,O=C1NC(=S)N[C@H]1CC(=O)n1cnc2ccccc21,112% (inactive)
11,CCCCCC(=O)Oc1ccc(/C(=C(\C)c2ccc(OC)cc2)c2ccc(OCCN3CCCCC3)cc2)cc1,56.7% (inactive)
12,CCN1CCN(c2nc(NCCNc3ccnc4cc(Cl)ccc34)c3ccccc3n2)CC1,-12.8% (active)
13,c1ccc(CCNc2ncnc3[nH]ncc23)cc1,95.1% (inactive)
14,O=C(N=Nc1c(O)[nH]c2ccccc12)c1cc(-c2ccccc2)on1,107% (inactive)
15,CCCCN1CCCn2c1nc1c2c(=O)n(CCC)c(=O)n1CCC,104% (inactive)
16,O=C(/C=C/c1cc(CN2CCOCC2)c(O)c2ncccc12)c1cc(CN2CCOCC2)c(O)c2ncccc12,26.9% (inactive)
17,O=C1CC[C@H](c2ccc(O)c3c2C(=O)[C@@H]2O[C@@H]2C3=O)c2cccc(O)c21,-2.85% (active)
18,COc1cc2nc(N3CCCC3)nc(NCC3CCCCC3)c2cc1OC,-9.68% (active)
19,O=C1c2ccccc2C(=O)c2c(N=Nc3[nH]c(=S)[nH]c3O)cccc21,14.1% (inactive)
20,CCOC(=O)c1c(CN2CCN(C)CC2)nc2ccc(Cl)cc2c1-c1ccccc1,37.7% (inactive)

row,Compound,growth
1,Nc1ccc(-c2cc3c(Nc4ccc(Oc5cccc(C(F)(F)F)c5)c(Cl)c4)ncnc3s2)cc1,48.9% (inactive)
2,CC[C@H]1OC(=O)[C@H](C)[C@@H](O[C@H]2C[C@@](C)(OC)[C@@H](O)[C@H](C)O2)[C@H](C)[C@@H](O[C@@H]2O[C@H](C)C[C@H](N(C)C)[C@H]2O)[C@](C)(O)C[C@H](C)CN(C)[C@H](C)[C@@H](O)[C@]1(C)O,120% (inactive)
3,Clc1ccc2c(NCCNc3nc(N4CCCCC4)nc4ccccc34)ccnc2c1,0.574% (active)
4,Cc1cc(N2CCN(C)CC2)nc(NC2CCCC(Nc3ccnc4cc(Cl)ccc34)C2)n1 (stereo not given),-26% (active)
5,CCNc1ncnc2c1cnn2C1CCCO1 (stereo not given),87.6% (inactive)
6,CN(C)S(=O)(=O)c1cccc(-c2nc3sc4c(c3c(=O)[nH]2)CCCC4)c1,35.5% (inactive)
7,CCC#CC[C@H](O)C/C=C1/C(=O)C=C[C@@H]1C/C=C\CCCC(=O)OC,-8.8% (active)
8,O=C1/C(=C/N2N=C(c3ccc4ccccc4c3)CC2c2ccccc2O)SC(=S)N1c1cccnc1 (stereo not given),11.7% (inactive)
9,CCCCCCCCCCCCC[N+](C)(C)Cc1ccccc1,-14.8% (active)
10,NNCCc1ccc(NC(=O)CCCc2ccc(/C=C/C(=O)NO)cc2)cc1,16.5% (inactive)
11,COc1cc2c(cc1O)CC[C@@H]1[C@@H]2CC[C@]2(C)[C@@H](OCCN(C)C)CC[C@@H]12,10.3% (inactive)
12,NC(CSC(c1ccccc1)(c1ccccc1)c1ccc(Cl)cc1)C(=O)O (stereo not given),3.48% (active)
13,COc1cc2nc(N3CCCC3)nc(Nc3ccccc3)c2cc1OC,-11.4% (active)
14,Oc1cccc2ccc(N/N=C/c3cc(CN4CCOCC4)c(O)c4ncccc34)nc12,16.6% (inactive)
15,CC[C@@H](C(=O)[C@@H](C)[C@@H](O)[C@H](C)[C@@H]1O[C@@H]([C@@H](CC)C(=O)O)CC[C@@H]1C)[C@H]1OC2(C=C[C@@H](O)[C@]3(CC[C@@](C)([C@H]4CC[C@](O)(CC)[C@H](C)O4)O3)O2)[C@H](C)C[C@@H]1C (stereo not given in full),0.899% (active)
16,C=CC(COC(c1ccccc1)(c1ccccc1)c1ccccc1)N(CC)CC (stereo not given),59.3% (inactive)
17,Nc1n[nH]c2cc(F)c([C@@H]3Nc4ccc5[nH]ncc5c4[C@H]4C5CCC(C5)[C@@H]34)cc12 (stereo not given in full),16.6% (inactive)
18,CCN(CC)c1ccc(/C=N\NC(=O)/C=C/C=C/c2ccc3c(c2)OCO3)c(O)c1,21.7% (inactive)
19,O=C(N/N=C/c1c[nH]c2ccccc12)c1cc(-c2ccccc2)on1,46.1% (inactive)
20,Cc1cc2c3ccccc3ccc2[n+]2ccccc12,48.7% (inactive)
